Bioassay records (PubChem)
CSC inhib – blocks cancer stem cells | cancer stem cell-like cells viability, luminescence | inhibition, % at 7.5 µM | 300,000 tested, 1.1% active | AID 2717; in the data active = inhibition above about 75%; tested in HMLE shEcad cells
NR3A LBD binder – modulates the human NR3A ligand-binding domain. 340,000 tested, 2.5% active. NR3A LBD differential scanning fluorimetry, Tm shift; 0% = protein alone, 100% = glycine-bound protein. Tm shift relative to glycine control, % at 25 µM;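 active = melting temperature shift of at least 10% of the positive control shift, at one fixed dose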
Mdm2-MdmX inh – human Mdm2/MdmX binding inhibition; O15151+Q00987; inhibition, % at 8 µM; SaOS-2 split-luciferase Mdm2/MdmX complementation, luminescence; 330,000 tested, 3% active;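 active = inhibition of at least 50% at 8 µM in the primary screen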
Target sequence (O15151 whole entry, looked up): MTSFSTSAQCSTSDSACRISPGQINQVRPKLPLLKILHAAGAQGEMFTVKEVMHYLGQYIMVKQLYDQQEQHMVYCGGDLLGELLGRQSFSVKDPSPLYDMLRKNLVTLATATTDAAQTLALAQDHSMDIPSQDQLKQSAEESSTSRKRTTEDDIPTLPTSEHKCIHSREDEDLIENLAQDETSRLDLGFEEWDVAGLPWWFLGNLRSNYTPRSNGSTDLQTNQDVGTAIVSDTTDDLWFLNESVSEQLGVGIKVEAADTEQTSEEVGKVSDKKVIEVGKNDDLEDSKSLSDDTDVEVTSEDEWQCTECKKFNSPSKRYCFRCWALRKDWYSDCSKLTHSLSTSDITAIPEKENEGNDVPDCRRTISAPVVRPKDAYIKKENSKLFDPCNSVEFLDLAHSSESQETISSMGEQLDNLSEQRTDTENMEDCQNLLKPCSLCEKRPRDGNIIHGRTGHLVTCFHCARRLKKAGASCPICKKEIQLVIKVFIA
Target sequence (Q00987 whole entry, looked up): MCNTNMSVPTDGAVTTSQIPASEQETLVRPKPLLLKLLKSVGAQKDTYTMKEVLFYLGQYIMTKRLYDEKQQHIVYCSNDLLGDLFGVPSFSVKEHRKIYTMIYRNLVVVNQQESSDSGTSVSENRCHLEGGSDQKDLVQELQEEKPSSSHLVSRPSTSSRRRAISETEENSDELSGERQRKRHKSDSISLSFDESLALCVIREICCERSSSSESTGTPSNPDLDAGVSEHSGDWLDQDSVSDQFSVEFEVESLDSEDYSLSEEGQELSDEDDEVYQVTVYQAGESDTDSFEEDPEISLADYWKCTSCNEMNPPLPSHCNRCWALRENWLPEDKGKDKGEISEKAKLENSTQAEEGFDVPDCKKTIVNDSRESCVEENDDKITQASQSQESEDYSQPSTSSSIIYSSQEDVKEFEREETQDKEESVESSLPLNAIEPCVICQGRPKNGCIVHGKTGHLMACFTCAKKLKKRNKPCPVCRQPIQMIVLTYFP
Beta apoptosis – blocks beta cell apoptosis. INS-1E cytokine-induced death, ATP luminescence, 48 h; percent of positive-control rescue, neutral wells zero. 300,000 tested, 0.8% active. AID 435005. protection from apoptosis, % (concentration not given with the values);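 active = Every replicate reaches about 75%, or at least half do and their mean reaches it too, limit read from the data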;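 note: 0% = cytokine-treated negative control wells and 100% = positive control rescue; higher means more ATP so stronger rescue from cytokine killing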
MPTP inh – inhibitors of mitochondrial permeability transition pore | inhibition, % at 10 µM | 360,000 tested, 1.4% active | isolated mouse mitochondria, Ca2+ swelling absorbance, 30 min;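 active = inhibition of 50% or more, scaled per plate between neutral and stimulator controls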;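 note: 0% = DMSO wells given calcium and 100% = 1 mM EGTA wells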
Gli-Sufu block – Gli-Sufu pathway antagonism; Sufu-KO-LIGHT fibroblasts, Gli luciferase reporter luminescence; inhibition, % at 5 µM; 340,000 tested, 0.74% active; AID 588413;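 active = inhibition above about 55%, limit read from the data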;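 note: 0% = DMSO-treated cells and 100% = wells with medium but no cells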
* = called active by the depositor; nt = no result given. In the library only some 6.6% were active in any assay of this set; here they are far more common.

SMILES	CSC inhib	NR3A LBD binder	Mdm2-MdmX inh	Beta apoptosis	MPTP inh	Gli-Sufu block
CC12COC3(C(=O)Nc4ccc([N+](=O)[O-])cc4)CC1CCC32C (stereo unspecified)	8.9	16.8*	2.5	-6.2	3.1	5.2
O=P(c1ccccc1)(c1ccccc1)c1ccc(O)cc1	-4.5	-1.5	-9.6	-3.7	0.8	-5.3
CC(C)CC(NC(=O)C(CC(C)C)NC(=O)C(Cc1ccc(OCc2ccccc2)cc1)NC(=O)OC(C)(C)C)C(N)=O (stereo unspecified)	3.4	-0.5	-52.1	-14.0	4.3	-0.6
CC(=O)NCCC(=O)Nc1cc(S(=O)(=O)Nc2ccc(Cl)cc2)ccc1N1CCCC1	nt	-6.0	-5.9	nt	0.0	nt
COc1ccc2[nH]cc(/C=C/C(=O)c3ccccc3)c2c1	50.8	29.1*	-48.9	5.7	6.0	-44.9
O=C(Nc1cccc(NC(=O)c2cccs2)c1)c1ccc(Br)o1	-6.1	15.9*	5.6	2.7	0.9	4.3
COC(=O)c1cnc(Oc2c(Cl)cc(N)cc2Cl)cc1C(F)(F)F	5.7	-5.0	9.2	2.6	-1.2	-11.9
CCOc1ccc(S(=O)(=O)N2CCN(C(=O)c3cc4ccccc4o3)CC2)cc1	1.6	1.7	22.2	-2.2	-0.4	-3.6
Nc1ncnc2c1ncn2[C@@H]1O[C@H](C(=O)Nc2cc(C(F)(F)F)cc(C(F)(F)F)c2)[C@@H](O)[C@H]1O	nt	nt	nt	nt	0.4	nt
COc1ccc(-c2nc3c(Cl)cc(C(F)(F)F)cn3c2Cc2ccc(C)cc2)cc1OC	nt	nt	nt	nt	2.2	nt
CN1C(=O)CC(N2CCN(c3ccc(Cl)cc3)CC2)C1=O (stereo unspecified)	5.2	0.8	0.7	-0.3	0.4	-1.0
c1ccc(Nc2nc(N3CCCC3)nc(N3CCOCC3)n2)cc1	-1.9	0.5	19.6	-2.7	0.5	-0.2
CC(=O)Nc1ccc(S(=O)(=O)Nc2nc3ccccc3nc2N2CCc3ccccc3C2)cc1	-11.7	16.0*	5.2	-0.9	1.3	1.6
COc1ccc(NS(=O)(=O)c2ccc3nc(COc4ccc5ccccc5c4)[nH]c3c2)cc1	46.0	25.4*	40.3	17.2	38.7	13.8
Oc1ccccc1/C=N/Nc1cccc2cccnc12	18.8	10.2*	-235.6	-13.8	2.0	-12.1
O=C(/C=C/c1ccc(F)cc1)Nc1ccc(S(=O)(=O)N2CCOCC2)cc1	2.1	22.5*	4.1	1.4	0.0	0.3
Brc1ccc(C=Nc2ccc(Nc3ccccc3)cc2)s1	14.2	11.8*	nt	-4.1	-0.7	-13.1
Cc1cc(C)cc(C(=O)Nc2ccc(NC(=O)c3cccs3)cc2)c1	-10.6	26.9*	13.5	10.0	0.2	15.8
COc1ccc(Nc2nc(-c3cccc(OC)c3O)nc3ccccc23)cc1	43.0	11.4*	37.5	16.8	1.2	-10.6
C/C(=N\NC(=O)c1c(Cl)c(C)nn1C)c1cccc(NC(=O)COc2ccc(Cl)cc2)c1	16.6	-3.1	12.3	0.3	-1.7	-21.0
CN(C)CCN(C(=O)c1ccc2ccccc2c1)c1nc2ccc(Br)cc2s1	11.2	-1.1	17.9	-7.3	0.4	-21.9
Cc1cc2cc(CNC(=S)Nc3ccc(OC(F)F)cc3)ccc2[nH]1	6.1	3.8	27.1	-7.0	1.9	-18.8
Cc1ncsc1C(=O)Nc1cccc(C(F)(F)F)c1	-10.1	27.0*	4.5	1.7	0.6	8.0
Fc1ccc2cnc(-c3ccccc3)c(-c3cccc(C(F)(F)F)c3)c2c1	24.9	-8.0	-6.6	-5.2	2.1	5.4
COc1ccc(C(O)c2nc(-c3ccc(Cl)cc3)cs2)cc1 (stereo unspecified)	nt	nt	nt	nt	3.4	nt
SMILES	CSC inhib	NR3A LBD binder	Mdm2-MdmX inh	Beta apoptosis	MPTP inh	Gli-Sufu block
Cc1cc(C)c(OCCCCN2CCNCC2)c(C)c1	82.1*	-2.2	-24.9	0.7	0.3	10.2
CCCCCCC(C)OC(=O)Nc1cccc2ccccc12 (stereo unspecified)	11.5	10.3*	-9.5	nt	0.9	-2.8
Cc1cc(NC(=O)CSc2nc3sc4c(c3c(=O)n2C)CCCC4)no1	-1.4	-1.0	10.7	10.9	-3.2	0.8
COc1cc(NC(=O)c2ccc(OC)c([N+](=O)[O-])c2)ccc1NC(=O)c1cccs1	-1.4	37.5*	38.4	-3.1	2.0	24.5
COC(=O)C(=NNc1c(C)n(C)n(-c2ccccc2)c1=O)C(=O)OC	-14.1	5.9	-26.5	-0.6	-0.5	-7.2
CC1(C)Cc2ccccc2C(CSc2ccccc2C(=O)O)=N1	76.0*	0.0	22.3	-2.7	0.1	8.2
Cc1cc(OCc2cc(C(=O)N3CCCCCC3)no2)cc(C)c1Cl	10.5	11.1*	-88.8	-4.4	0.5	-18.8
O=C(Nc1ccc(NC(=S)NC(=O)c2cccs2)cc1)c1ccco1	1.1	13.2*	8.4	-0.3	1.1	-32.3
CCOC(=O)N1CCN(C(=O)c2ccc3c(=O)n(-c4ccc(OC)cc4OC)c(=S)[nH]c3c2)CC1	-5.2	1.7	10.4	-2.4	-2.9	0.0
CNC(=S)Nc1cccc([N+](=O)[O-])c1	-13.3	0.9	8.9	-5.7	2.3	1.2
COc1cccc(OC)c1OCCN1CCC(C(=O)NC(c2ccc3c(c2)OCO3)c2ccccn2)CC1 (stereo unspecified)	nt	nt	nt	nt	-0.7	nt
COc1ccc(/C=N/Nc2ccccn2)cc1OC	14.1	2.9	2.0	-16.1	0.7	-38.4
CC(=O)Nc1ccc(/C=C/c2nc(-c3ccccc3O)n[nH]2)cc1	19.9	21.0*	-10.2	-1.8	0.7	-45.0
O=C(NNC(=O)c1cccs1)c1ccc(Br)o1	-9.5	-1.3	nt	-11.0	0.7	-3.0
CCOc1ccc(S(=O)(=O)N2CCCC2)cc1	7.7	12.7*	1.6	-5.2	-1.5	6.3
NC(=S)N/N=C/c1ccc2ccccc2c1	-0.5	17.6*	17.5	6.0	0.9	-13.5
COc1cc2c(c(OC)c1OC)-c1ccc(NCc3ccccc3)c(=O)cc1C(NC(C)=O)CC2 (stereo unspecified)	nt	nt	nt	nt	-0.2	nt
O=C(NC1CCCCC1)C(c1ccc2ncccc2c1)N(Cc1cccs1)C(=O)c1cccs1 (stereo unspecified)	-4.6	14.2*	5.5	11.8	0.3	0.7
COc1ccc(NC(=S)N(CCCOC(C)C)C2CCN(C(C)=O)CC2)cc1Cl	-9.8	-15.9	10.7	-2.9	-0.3	2.9
OCCCCC#Cc1c(-c2ccsc2)sc2ccccc12	98.7*	-7.3	13.5	-3.3	4.0	2.8
